Structures can show the parent of a compound that is named as a salt. ± gives the uncertainty stated by the source.

In the test the test system is NCC-MFS5-C1. As to the kind of experiment: cell viability relative to DMSO control; higher = less growth inhibition. The note with it: 10 µM; treatment time: 3 days. The procedure:
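NCC-MFS5-C1 myxofibrosarcoma cells (1x10^4 per well, 384-well) were treated on day 2 with 10 µM of each drug. On day 5, viability was read by CCK-8 absorbance at 450 nm and normalised to the DMSO control (%), n = 2.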
In the case of `COc1cccc2c1C(=O)c1c(O)c3c(c(O)c1C2=O)C[C@@](O)(C(C)=O)C[C@@H]3O[C@H]1C[C@H](N)[C@H](O)[C@H](C)O1` [Daunorubicin HCl], the cell viability (as a rule, a read-out of living cells in per cent, often relative to untreated cells) stood at 14.4 ± 6.7%.
For the compound `COC(=O)c1ccc2c(C(=Nc3ccc(N(C)C(=O)CN4CCN(C)CC4)cc3)c3ccccc3)c(O)[nH]c2c1` [Nintedanib (BIBF 1120)], the cell viability was 39.1 ± 0.64%.
Then `COc1nc(N)nc2c1ncn2[C@@H]1O[C@H](CO)[C@@H](O)[C@@H]1O` [Nelarabine], with 102 ± 3.3%; and `CC(=O)OCC(=O)[C@@]1(O)CC[C@H]2[C@@H]3CCC4=CC(=O)CC[C@]4(C)[C@H]3C(=O)C[C@@]21C` [Cortisone acetate], with 90.9 ± 9.9%.
Then `C#Cc1cccc(Nc2ncnc3cc(OCCOC)c(OCCOC)cc23)c1` [Erlotinib HCl (OSI-744)], with 81.6 ± 1%; and `O=C(Nc1nc2cccc(-c3ccc(CN4CCS(=O)(=O)CC4)cc3)n2n1)C1CC1` [Filgotinib (GLPG0634)], with 93.1 ± 4.5%.
As to `CNC(=O)c1ccccc1Sc1ccc2c(/C=C/c3ccccn3)n[nH]c2c1` [Axitinib], the cell viability was determined as 79.1 ± 4.4%.
To `COc1cc2c(Oc3ccc4[nH]c(C)cc4c3F)ncnc2cc1OCCCN1CCCC1` [Cediranib (AZD2171)] belongs -0.717 ± 0.35%; to `C=CC[C@@H]1/C=C(\C)C[C@H](C)C[C@H](OC)[C@H]2O[C@@](O)(C(=O)C(=O)N3CCCC[C@H]3C(=O)O[C@H](/C(C)=C/[C@@H]3CC[C@@H](O)[C@H](OC)C3)[C@H](C)[C@@H](O)CC1=O)[C@H](C)C[C@@H]2OC` [Tacrolimus (FK506)], 93.7 ± 7.5%; to `COc1cc(Nc2ncc(F)c(Nc3ccc4c(n3)N(COP(=O)(O)O)C(=O)C(C)(C)O4)n2)cc(OC)c1OC` [Fostamatinib (R788)], 29.5 ± 0.8%.
As to `CN(C)C/C=C/C(=O)Nc1cc2c(Nc3ccc(F)c(Cl)c3)ncnc2cc1O[C@H]1CCOC1` [Afatinib (BIBW2992)], the cell viability was 9.65 ± 4.3%.
Regarding `CCC(C)n1ncn(-c2ccc(N3CCN(c4ccc(OCC5COC(Cn6cncn6)(c6ccc(Cl)cc6Cl)O5)cc4)CC3)cc2)c1=O` (stereo not given) [Itraconazole], the cell viability worked out at 77.7 ± 15%.
For `CN(C)/N=N/c1[nH]cnc1C(N)=O` [Dacarbazine], the cell viability was found to be 82 ± 1.7%.
Then `C/C(=C\c1csc(C)n1)[C@@H]1C[C@@H]2O[C@]2(C)CCC[C@H](C)[C@H](O)[C@@H](C)C(=O)C(C)(C)[C@@H](O)CC(=O)N1`, with 51.24 ± 0.45%; and `NC(=O)NO` [Hydroxyurea], with 71.3 ± 11%.
To `CC(C)C(=O)Nc1ccc([N+](=O)[O-])c(C(F)(F)F)c1` [Flutamide] belongs 78.3 ± 6%; to `CCCCCOC(=O)Nc1nc(=O)n([C@@H]2O[C@H](C)[C@@H](O)[C@H]2O)cc1F` [Capecitabine], 72.9 ± 5.9%.
Then `CCOC(=O)[C@H](CCc1ccccc1)N[C@H]1CS[C@H](c2cccs2)CN(CC(=O)O)C1=O` [Temocapril HCl], with 86 ± 1.2%; and `Cc1nc(Nc2ncc(C(=O)Nc3c(C)cccc3Cl)s2)cc(N2CCN(CCO)CC2)n1` [Dasatinib Monohydrate], with 60.9 ± 3.2%.
With `COc1c2ccoc2cc2oc(=O)ccc12` [Bergapten], the cell viability was 105 ± 18%.
Then `CS(=O)(=O)CCNCc1ccc(-c2ccc3ncnc(Nc4ccc(OCc5cccc(F)c5)c(Cl)c4)c3c2)o1`, with 77.3 ± 25%; and `CCc1c2c(nc3ccc(OC(=O)N4CCC(N5CCCCC5)CC4)cc13)-c1cc3c(c(=O)n1C2)COC(=O)[C@]3(O)CC` [Irinotecan HCl Trihydrate], with 64.1 ± 2.3%; and `Cc1ccc(-n2[nH]c(C)c(N=Nc3cccc(-c4cccc(C(=O)O)c4)c3O)c2=O)cc1C` [Eltrombopag Olamine], with 111 ± 5.6%.
Then `O=NN(CCCl)C(=O)NC1CCCCC1` [Lomustine], with 84.1 ± 18%; and `O=C(CCBr)N1CCN(C(=O)CCBr)CC1` [Pipobroman-D8], with 108 ± 6.2%; and `COc1cc2ncnc(Nc3ccc(F)c(Cl)c3)c2cc1NC(=O)/C=C/CN1CCCCC1`, with 82.9 ± 3.8%.
To `N=C(N)NC(=N)N1CCOCC1` [Moroxydine HCl] belongs 91.2 ± 3.7%.
Take `CS(=O)(=O)OCCCCOS(C)(=O)=O` [Busulfan]: the cell viability stood at 83.3%.
`N#CC1(c2ccc(NC(=O)c3cccnc3NCc3ccncc3)cc2)CCCC1` [Apatinib]: the cell viability was found to be 80.9 ± 2%.
Then `Clc1ccc(C(c2ccccc2Cl)C(Cl)Cl)cc1` (stereo not given) [Mitotane], with 76.1 ± 3.1%; and `Nc1cccc2c1C(=O)N(C1CCC(=O)NC1=O)C2=O` (stereo not given) [Pomalidomide], with 97.7 ± 6.4%.
In the case of `C[C@]12CC[C@@H]3c4ccc(O)cc4C[C@@H](CCCCCCCCC[S+]([O-])CCCC(F)(F)C(F)(F)F)[C@H]3[C@@H]1CC[C@@H]2O` (stereo not given in full) [Fulvestrant], the cell viability turned out to be 74.38 ± 0.27%.
To `N#CC[C@H](C1CCCC1)n1cc(-c2ncnc3[nH]ccc23)cn1` belongs 66.2 ± 4.7%; to `COc1cc2nccc(Oc3ccc(NC(=O)NC4CC4)c(Cl)c3)c2cc1C(N)=O` [Lenvatinib (E7080)], 75.4 ± 0.93%; to `CC#CCn1c(N2CCC[C@@H](N)C2)nc2c1c(=O)n(Cc1nc(C)c3ccccc3n1)c(=O)n2C` [Linagliptin], 92.8 ± 5.3%.
Then `CC(C)C[C@H](NC(=O)[C@H](Cc1ccccc1)NC(=O)c1cnccn1)B(O)O` [Bortezomib (PS-341)], with 4.89 ± 1.4%; and `CN(CCOc1ccc(CC2SC(=O)NC2=O)cc1)c1ccccn1` (stereo not given) [Rosiglitazone], with 88.53 ± 0.85%.
Regarding `CN(Cc1cnc2nc(N)nc(N)c2n1)c1ccc(C(=O)N[C@@H](CCC(=O)O)C(=O)O)cc1` [Methotrexate], the cell viability turned out to be 80.2 ± 3.6%.
To `CN(C)C/C=C/C(=O)Nc1cc2c(Nc3ccc(F)c(Cl)c3)ncnc2cc1O[C@H]1CCOC1` [Afatinib (BIBW2992) Dimaleate] belongs 15 ± 7%.
To `CC(=O)Oc1ccccc1C(=O)O` [Aspirin] belongs 81.4 ± 1.1%.

These data come from the supplement of paper PMC8773631.
